The record followed here is PubChem BioAssay AID2284374 (EPA ToxCast).

Inconclusive results are not listed. The source made the active and inactive calls. Rule for the calls: active = hit-call score of the fitted dose curve at least 0.9, where 1 is the maximum; inconclusive = response in the unintended direction; inactive = score below 0.9.

Chain of human Peroxisome Proliferator-activated Receptor delta (PPARd), PPARD (gene 5467) (Q03181 whole entry, looked up): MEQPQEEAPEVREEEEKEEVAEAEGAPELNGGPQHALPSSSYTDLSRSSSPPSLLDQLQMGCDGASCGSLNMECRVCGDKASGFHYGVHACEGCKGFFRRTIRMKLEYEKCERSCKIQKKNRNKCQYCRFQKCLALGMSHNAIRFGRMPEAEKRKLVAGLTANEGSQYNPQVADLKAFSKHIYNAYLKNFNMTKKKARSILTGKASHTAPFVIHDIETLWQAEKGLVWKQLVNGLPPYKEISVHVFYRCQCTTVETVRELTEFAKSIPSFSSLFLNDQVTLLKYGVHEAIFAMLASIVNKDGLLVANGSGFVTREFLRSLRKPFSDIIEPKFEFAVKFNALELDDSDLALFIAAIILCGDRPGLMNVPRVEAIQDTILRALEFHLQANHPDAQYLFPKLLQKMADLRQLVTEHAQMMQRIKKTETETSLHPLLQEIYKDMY

In the experiment the target is human Peroxisome Proliferator-activated Receptor delta (PPARd), PPARD (gene 5467) (UniProt Q03181). The experiment in a line: ERF_US_NR_hPPARD: Eurofins (ERF) Nuclear Receptor (NR) Cell Based Protein-Protein Interaction LeadHunter Assay for human Peroxisome Proliferator-activated Receptor delta (PPARd) Agonism. As to the method:
ERF_US_NR_hPPARD is a cell-based, single-readout assay that uses extracted gene-proteins in a cell-line assay. Measurements were taken 5 hours after chemical dosing in a 384-well plate. See PPARdelta Human NHR Cell Based Agonist Protein-Protein Interaction Assay, DiscoverX.ERF_US_NR_hPPARD is an assay component calculated from the ERF_US_NR_hPPARD assay. It is designed to measure radioligand binding using a type of binding reporter as detected by scintillation counting with radiometry technology.Data from the assay component ERF_US_NR_hPPARD was analyzed at the assay endpoint, ERF_US_NR_hPPARD, in the positive analysis fitting direction relative to DMSO as the negative control and baseline of activity. Using a type of binding reporter, gain-of-signal activity can be used to understand changes in binding as they relate to gene PPARD. To generalize the intended target to other relatable targets, this assay endpoint is annotated to the nuclear receptor intended target family, where the subfamily is non-steroidal.
Cells were seeded in a total volume of 20 uL into white walled, 384-well microplates and incubated at 37C overnight prior to testing. Briefly, intermediate dilution of sample stocks was performed to generate 5X sample in assay buffer. 5 uL of 5X sample was added to cells and incubated at 37C for 300 minutes. […] The results are expressed as a percent efficacy of the control ligand.
`O=C(CC(=O)C(F)(F)C(F)(F)C(F)(F)F)c1cccs1`: the outcome was inactive. As to `O=C(O)CCC(F)(F)C(F)(F)C(F)(F)F`, the result was inactive.
